In PubChem BioAssay (NCI):
Compounds without any hit were thinned out: in the full panel of roughly 83,000, 20% have a hit.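 Single-concentration screen, 48 h exposure, 96-well plates. Endpoint: percent growth. Below 10 = active.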 Values without a mark were called inactive. Activity calls are given as the source filed them.

Legend:
Experiment in all cases: NCI-60 one-dose screen, 48 h (100 = growth as untreated, 0 = no growth, -100 = all killed)
Conditions in all cases: 10 µM unless noted
HCT-15 colon = system: HCT-15 colon
HT29 colon = system: HT29 colon
SNB-75 CNS = system: SNB-75 CNS
SNB-19 CNS = system: SNB-19 CNS
U251 CNS = system: U251 CNS
PC-3 prostate = system: PC-3 prostate
SK-MEL-5 melanoma = system: SK-MEL-5 melanoma
UACC-62 melanoma = system: UACC-62 melanoma
LOX IMVI melanoma = system: LOX IMVI melanoma
SK-MEL-28 melanoma = system: SK-MEL-28 melanoma

| Compound | growth (HCT-15 colon) [%] | growth (HT29 colon) | growth (SNB-75 CNS) | growth (SNB-19 CNS) | growth (U251 CNS) | growth (PC-3 prostate) | growth (SK-MEL-5 melanoma) | growth (UACC-62 melanoma) | growth (LOX IMVI melanoma) | growth (SK-MEL-28 melanoma) [%] |
| --- | --- | --- | --- | --- | --- | --- | --- | --- | --- | --- |
| COc1cc(C2=NNC(c3ccc(N(C)C)cc3)C2)cc(OC)c1OC (stereo not given) | 30.9 | 6.34% (active) | 37.8% | 8.5% (active) | 28.8% | 29.3% | -4.54% (active) | 40.8% | 49.4% | 79.4 |
| Cc1c(Br)cccc1NC(=O)c1sc2nc3c(cc2c1N)CN(Cc1ccccc1)CC3 | 18.2 | 0.812% (active) | -9.13% (active) | 23% | 9.19% (active) | 31.8% | 19.4% | 28.1% | 30.9% | 53.8 |
| Cc1nccc2c3ccc(OCc4cn(-c5ccccc5)nn4)cc3n(CCCc3ccccc3)c12 | 56.9 | 38.5% | 73.8% | 79.3% | 76.8% | 65.1% | 80.4% | 83.3% | 81.3% | 99 |
| N#Cc1c(-c2ccc(F)cc2)nc(N=Nc2c(O)[nH]c3ccccc23)nc1N1CCOCC1 | 66.9 | 78.4% | 22.5% | 70.1% | 27.4% | 64.1% | 64.7% | 48.8% | 74.9% | 72.3 |
| CC(C)(C)c1ccc(O)c(Cc2cc(C(C)(C)C)ccc2O)c1 | 101 | 98.7% | 89.2% | 101% | 90.2% | 12.5% | 99% | 87.8% | 99.1% | 104 |
| COc1cc(C(=O)Nc2cc(OC)c3ccn(C)c3c2)cc2c1C[C@]1(C)CC[C@@H](O)C(C)(C)[C@H]1O2 | 20.9 | 5.58% (active) | -9.5% (active) | 33.3% | 16.5% | 3.01% (active) | -34.8% (active) | -8.05% (active) | -14.6% (active) | 13.4 |
| Cc1c(Cl)cccc1NC(=O)c1sc2nc3c(cc2c1N)CCCCCC3 | 24.1 | -10.3% (active) | -6.81% (active) | 29.1% | 15.7% | 32.9% | 28.7% | 32% | 40.8% | 58.7 |
